Screening data from PubChem BioAssay.
UBC9 SUMO inh – SUMOylation inhibition; P63279; HTRF SUMOylation assay, SAE1/SAE2 + UBC9, in vitro; inhibition, % at 35 µM; actives 0.36% (n = 290,000); in the data active means inhibition above about 50%, passing the limit was not always enough; inconclusive means no clear call, values can overlap the other calls
Target sequence (P63279 whole entry, looked up): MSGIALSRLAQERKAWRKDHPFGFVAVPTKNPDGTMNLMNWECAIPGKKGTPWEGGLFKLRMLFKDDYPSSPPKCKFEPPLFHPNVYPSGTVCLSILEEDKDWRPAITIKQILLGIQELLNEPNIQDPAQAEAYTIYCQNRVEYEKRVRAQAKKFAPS
ALR inh – human ALR oxidase inhibition via reduced H2O2. inhibition, % (test concentration not listed). P55789. purified ALR, DTT oxidation, H2O2 HRP-luminol luminescence. actives 3.8% (n = 290,000);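 active means mean replicate inhibition above about 79%, with every replicate also reaching it, limit read from the data; inconclusive means only one of the two criteria met; inactive means mean below limit and not every replicate reaching it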
Target sequence (P55789 whole entry, looked up): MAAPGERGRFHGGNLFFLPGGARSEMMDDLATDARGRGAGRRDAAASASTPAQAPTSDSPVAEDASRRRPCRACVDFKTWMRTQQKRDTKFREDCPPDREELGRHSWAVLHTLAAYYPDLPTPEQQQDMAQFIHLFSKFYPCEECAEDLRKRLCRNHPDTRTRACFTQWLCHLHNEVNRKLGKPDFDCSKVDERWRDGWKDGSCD
H9c2 protect – protects H9c2 cardiomyocytes from peroxide injury; H2O2 injury protection, ATPLite, 2 h; protection from H2O2 cell death, % at 20 µM; actives 0.63% (n = 360,000);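 active means compounds giving at least 50% protection of heart cells from peroxide-induced death in the single-dose screen, raw or plate-pattern-corrected value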
NTR1 ag – NTR1 (human) agonism | AID 493036 | actives 0.17% (n = 330,000) | NTR1-U2OS beta-arrestin-GFP spot imaging, agonist mode | activation, % at 20 µM;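 active means activation at or above 40% of the spot to cytoplasm intensity ratio, with at least 20 cells analyzed; inconclusive means wells under 20 cells, flagged as cytotoxic or low count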
Large screens that a line does not name were inactive. A selection: hits, their analogues and other compounds. The true share with any hit is near 3.9%.

COc1ccc(/C=N/NC(=O)c2cc3c(OC)ccc(OC)c3[nH]2)cc1O	H9c2 protect 66
CCCCC(=O)NNC(=O)N1c2ccccc2Sc2ccccc21	ALR inh 98.8
COc1ccc2nc(C)cc(SCC(=O)N/N=C/c3ccc(O)c(O)c3)c2c1	ALR inh 88
O=C(CSCc1ccc(Cl)cc1)Nc1cccc(C(=O)O)c1	none (no result: ALR inh)
COc1cccc(C(=O)COC(=O)C(C)N2C(=O)c3ccccc3C2=O)c1 (stereo not given)	none
CC(C)CCN1CCN(C2CCN(c3ccc4c(c3)OCO4)CC2)CC1CCO (stereo not given)	ALR inh 99
CC(=O)c1ccc(NC(=O)CSC2=NS(=O)(=O)c3cc(Cl)ccc3N2)cc1	none (no result: UBC9 SUMO inh, ALR inh)
CCOc1ccc(Cn2c(C)nc([N+](=O)[O-])c2SCC(O)CCl)cc1[N+](=O)[O-] (stereo not given)	none
COc1ccc(C(=O)Cn2c(C)nc([N+](=O)[O-])c2Br)cc1	none
c1ccc(-c2nc3cnccn3c2Nc2ccc3c(c2)OCCO3)cc1	none (no result: ALR inh)
CCN(CC)c1ccc(NC(=O)CN2C(=O)CC(C)(C)S(=O)(=O)c3ccccc32)c(C)c1	ALR inh 99
C#CCOc1ccccc1CNc1ccccc1	ALR inh 98
CC(=O)OCC(=O)c1c[nH]c2ccccc12	none
Nc1c(Cl)ncnc1N/N=C/c1cccc(O)c1	ALR inh 97
Cc1ccc(S(=O)(=O)CCC(=O)NCCN2C(=O)S/C(=C/c3ccc(F)cc3)C2=O)cc1	none
COc1cc(/C=N/Nc2ncc(C(F)(F)F)cc2Cl)cc(OC)c1OC	none
Cc1n[nH]c(=S)n(NC(=O)CC(=O)Nn2c(=S)[nH]nc(C)c2=O)c1=O	none
CC(C)c1ccc(NC2CCCN(C(=O)c3cnn(C(C)C)c3)C2)cc1 (stereo not given)	none (no result: ALR inh)
Cc1ccc(S(=O)(=O)N2[C@@H](c3ccc(Cl)cc3)C(C(=O)O)=CC[C@H]2c2ccc(C(C)C)cc2)cc1	ALR inh 95 (no result: UBC9 SUMO inh)
Cc1cc(C(=O)CSc2nnnn2-c2ccc(O)cc2)c(C)n1C	ALR inh 88.9
Cc1nc(SCC(=O)N2CCN(c3ccccc3)CC2)n[nH]1	ALR inh 98.6
CCN(CCNC(=O)c1ccc(C#N)cc1)c1cccc(C)c1	ALR inh 98
COc1ccccc1N=c1scc(-c2ccc3c(c2)NC(=O)CO3)n1CC1CCCO1 (stereo not given)	ALR inh 99.0
O=C(Nc1cccc(C(F)(F)F)c1)c1ccc(-n2cncn2)nc1	none
Cc1oc(-c2ccccc2)cc1C(=O)Nc1cccc(C(=O)O)c1	ALR inh 84.4
CC1Cc2cc(/C(O)=C3/C(=O)C(=O)N(CCCn4ccnc4)C3c3cccnc3)ccc2O1 (stereo not given)	none
CCOC(=O)Cc1ccc(Nc2nc(NCCOC)nc3ccsc23)cc1	none (no result: UBC9 SUMO inh, ALR inh, NTR1 ag)
CC(=O)Nc1cccc2c1C(=O)N(c1ccc(C)cc1)C2=O	none (no result: ALR inh)
Cn1c(SCc2cccnc2)nnc1-c1c[nH]c2ccccc12	none (no result: ALR inh)
Cc1[nH]nc(Nc2ccc(O)cc2)c1[N+](=O)[O-]	ALR inh 99
CC(=O)Nc1ncc(N=Nc2cccc(C(F)(F)F)c2)s1	none
CC(C)Cn1c(N)c(C(=O)COC(=O)CCc2nc3ccccc3s2)c(=O)n(C)c1=O	none
Cc1ccc(NC(=O)c2cccc(S(=O)(=O)N3CCCCC3)c2)cc1	none
Nc1ccc(-c2nc3c(Cl)c(N)ccc3[nH]2)cc1	ALR inh 98
O=C(Nc1ccccc1C(=O)Nc1ccccc1C(=O)O)c1ccccc1	ALR inh 97.2
CCCc1nc2ccccc2c(=O)n1/N=C/c1ccccc1O	H9c2 protect 56 (no result: ALR inh)
CCC(=O)N1CCc2cc(S(=O)(=O)NCCC(=O)Nc3ccc(OC)cc3)ccc21	none
CC(=C\c1ccccc1)/C=C1/SC(=O)N(CCCC(=O)Nc2ccc(C(=O)O)cc2)C1=O	ALR inh 97
O=[N+]([O-])c1cccc(N/N=C/c2cc([N+](=O)[O-])ccc2O)c1	ALR inh 96
COc1ccc(OCC(=O)N2CCCC(Nc3ccc(C)c(C)c3)C2)cc1 (stereo not given)	none (no result: UBC9 SUMO inh, ALR inh, NTR1 ag)
CC(=O)Nc1ccc(SCC(=O)N(CCC#N)c2cc(C)cc(C)c2)cc1	ALR inh 98
CC(C)CC[n+]1ccccc1/C=C/c1ccc(N(C)C)cc1	ALR inh 98.8
O=C(NCCc1nc2ccccc2[nH]1)c1cc([N+](=O)[O-])cc([N+](=O)[O-])c1	none
O=C(NCc1ccco1)c1cc2cc(Br)ccc2o1	ALR inh 98
CCCOC(=O)CN1C(=O)c2ccccc2C1=O	none
CN(C(=O)c1ccc(NC(=O)C2CCN(C(=O)OC(C)(C)C)CC2)cc1)C1CC1	none (no result: UBC9 SUMO inh)
COc1ccc(F)cc1COc1nc(C)nc2ccccc12	none
NS(=O)(=O)c1ccc(N/N=C/C=C/c2ccccc2[N+](=O)[O-])cc1	none
S=c1nc(-c2cccc(Cl)c2)[nH][nH]1	ALR inh 92 (no result: NTR1 ag)
O=C(Nc1cccc(/C=C/c2ccccn2)c1)c1ccc(-n2cncn2)cc1	H9c2 protect 69 (no result: UBC9 SUMO inh)
O=C(O)c1nn(CCOc2cccc(Cl)c2)c(=O)c2ccccc12	none
Cc1cc(O)ccc1NS(=O)(=O)c1ccc2c3c(cccc13)C(=O)N2	ALR inh 99
N#Cc1ccc(C23CC4(C2)[C@H](CN(CC2CCCCC2)[C@@H]4c2ccccc2)C3c2ccccc2)cc1 (stereo not given in full)	none
CC(C)(C)OC(=O)NCc1ccc(NC(=O)c2nc[nH]c2C(=O)NCCN(CCNC(=O)c2[nH]cnc2C(=O)Nc2ccc(CNC(=O)OC(C)(C)C)cc2)CCNC(=O)c2[nH]cnc2C(=O)Nc2ccc(CNC(=O)OC(C)(C)C)cc2)cc1	none (no result: UBC9 SUMO inh)
C/C=C(/C(=C/C)c1ccc(O)cc1)c1ccc(O)cc1	none (no result: ALR inh)
S=c1nc(-c2ccccc2Br)[nH][nH]1	ALR inh 99
Cc1ccccc1NC(=S)N/N=C/c1ccc(O)cc1O	ALR inh 99
COc1ccc(N(Cc2cc3cc(OC)ccc3[nH]c2=O)C(=O)c2cccnc2)cc1	H9c2 protect 108.6
CSCCCNC(=O)c1ccccc1OC1CCN(S(C)(=O)=O)CC1	none
COc1cc(/C=N/NC(=O)C(=O)NCC2CCCO2)ccc1OCC(=O)N1CCOCC1 (stereo not given)	none
CCOC(=O)c1cnc2scnn2c1=O	none (no result: ALR inh, NTR1 ag)
Cc1ccc(-c2cc(-c3ccccc3)nc(N/N=C/c3cccnc3)n2)cc1	none (no result: UBC9 SUMO inh)
Cc1cccc(-c2nc(CSCC(=O)NCCCN3CCOCC3)c(C)o2)c1	ALR inh 99.4
O=C(O)c1cc(N/N=C/c2ccc(-c3ccccc3)cc2)ccc1Cl	ALR inh 99 (no result: NTR1 ag)
O=C(O)CCCN1C(=O)/C(=C\C(Cl)=C\c2ccccc2)SC1=S	ALR inh 98 (no result: NTR1 ag)
N#CC(c1ccccc1)C1CCN(Cc2ccccc2)CC1 (stereo not given)	none
COc1cccc(-n2c(SCC(N)=O)nnc2-c2ccco2)c1	none
Cc1ccc(C)n1-c1sc2c(c1C(=O)O)CCCC2	ALR inh 96.1
CCCCc1ccc(NC(=S)N2CCN(C(=O)OCC)CC2)cc1	none (no result: ALR inh)
CCc1oc(C(=O)O)cc1CN(CC)CC	none
Oc1c(Br)cc(/C=N/Nc2ccc(Cl)nn2)cc1Br	none (no result: ALR inh)
O=C(CCCN1C(=O)c2ccccc2C1=O)N1CCC(c2ccccc2)C1 (stereo not given)	none
Cn1c(C(=O)NCc2cccs2)cc2c(=O)n(C)c3ccccc3c21	H9c2 protect 68.4
O=C(NCCO)C1(c2ccccc2)CCCC1	none
